Screens from PubChem BioAssay.
The sample as a whole holds a higher share of hits than the screen did.
nsP2pro inh – blocks chikungunya virus nsP2 protease peptide cleavage; Q8JUX6; FRET peptide cleavage, nsP2pro, fluorescence 1 h; Potency, µM (titrated, usually from 24.9 µM), most hits filed as inhibitors; actives 1.1% (n = 31,000); AID 1964107; further: nearly all actives have a fitted effect of over 60% in size
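FRET cleavage of 2.5 uM peptide 2 by 150 nM CHIKV protease domain at pH 8.0 (Tris, Tween 20). Compounds at 7 concentrations (up to 25 uM) preincubated 15 min. Fluorescence read after 1 h at room temperature.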
CHIKV nsP2 cell – cell-based CHIKV nsP2 protease inhibition, secondary | Potency, µM (series often up to 51.1 µM), hits mostly inhibitors | cell-based CHIKV nsP2 protease reporter assay | actives 10% (n = 450) | shares compounds with nsP2pro inh; further: nearly all actives have a fitted effect of over 70% in size
Target sequence (Q8JUX6 220-798 limits assumed): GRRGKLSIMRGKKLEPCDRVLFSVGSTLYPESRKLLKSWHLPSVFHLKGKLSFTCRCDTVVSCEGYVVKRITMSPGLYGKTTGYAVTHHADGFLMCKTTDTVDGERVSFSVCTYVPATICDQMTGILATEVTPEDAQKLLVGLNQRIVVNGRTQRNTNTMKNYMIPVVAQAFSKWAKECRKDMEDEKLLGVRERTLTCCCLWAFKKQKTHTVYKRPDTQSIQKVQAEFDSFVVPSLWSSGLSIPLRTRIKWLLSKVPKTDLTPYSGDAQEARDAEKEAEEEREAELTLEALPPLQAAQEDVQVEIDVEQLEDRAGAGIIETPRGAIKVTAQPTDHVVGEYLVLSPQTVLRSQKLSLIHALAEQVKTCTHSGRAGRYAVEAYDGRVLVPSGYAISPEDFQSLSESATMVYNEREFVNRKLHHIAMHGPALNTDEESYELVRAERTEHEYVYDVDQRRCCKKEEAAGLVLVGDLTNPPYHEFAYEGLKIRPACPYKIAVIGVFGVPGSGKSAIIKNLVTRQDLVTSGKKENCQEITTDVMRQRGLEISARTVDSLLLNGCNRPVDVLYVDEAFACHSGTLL
NSP2 full ctr – inhibits full-length CHIKV NSP2 enzyme. AID 1964101. Potency, µM (highest dose often 50.7 µM), usual class: inhibitors. actives 39% (n = 410). shares compounds with nsP2pro inh. Full-length CHIKV NSP2 protease enzymatic counterscreen; further: nearly all actives have a fitted effect of over 65% in size
Furin counterscr – inhibits human furin in a CHIKV nsP2 protease selectivity counterscreen; shares compounds with nsP2pro inh; Recombinant human furin enzymatic counterscreen, fluorogenic substrate; Potency, µM (series often up to 50.6 µM), usual class: inhibitors; actives 6% (n = 410)
nsP2 NS23 pep – selectivity test for CHIKV nsP2 protease inhibitors: endogenous NS2/3 peptide; shares compounds with nsP2pro inh; Purified CHIKV nsP2 protease, endogenous NS2/3 peptide cleavage; Potency, µM (series often up to 51 µM), hits mostly inhibitors; actives 34% (n = 410); AID 1964103; further: nearly all actives have a fitted effect of over 55% in size
Papain counter – inhibits papain in a CHIKV nsP2 protease selectivity counterscreen; shares compounds with nsP2pro inh; purified papain protease activity, enzymatic inhibition; Potency, µM (highest dose often 51 µM), actives largely listed as inhibitors; actives 5% (n = 410); AID 1964104
nsP2pro conf qHTS – confirmation of CHIKV nsP2 protease inhibitors. AID 1964105. shares compounds with nsP2pro inh. actives 43% (n = 410). Potency, µM (top dose mostly 25.5 µM), usual class: inhibitors. CHIKV nsP2 protease enzymatic activity, qHTS; further: nearly all actives have a fitted effect of over 75% in size
HCV NS3 4A cs – selectivity counter-screen for CHIKV nsP2 protease inhibitors: HCV NS3/4A. shares compounds with nsP2pro inh. HCV NS3/4A protease biochemical counterscreen. Potency, µM (top dose mostly 50.9 µM), most hits filed as inhibitors. actives 20% (n = 410). AID 1964106; further: nearly all actives have a fitted effect of over 55% in size
Each line names hits and unclear results; the compound was inactive in the other large screens (follow-up assays come after a bar, where shown). The call rests on the fitted dose curve.

Cc1ccnc(NC(=S)N2CCN(c3cc(C(F)(F)F)cc(C(F)(F)F)c3)CC2)c1	none
Cn1nc(C2CCN(C(=O)NCc3ccccc3)CC2)c2c1CCOC2	none
CCCCCC(=O)N[C@@H](CC(C)C)C(=O)N[C@H](C=O)CCC(=O)O	none
O=C(O)c1ccc2c(c1)C(=O)N([C@H](Cc1ccc([N+](=O)[O-])cc1)C(=O)O)C2=O	none
Cc1ccc(S(=O)(=O)O)cc1	none
Oc1c(Br)cc(Br)cc1CNC1CCC(O)CC1 (centres undefined)	nsP2pro inh 8.8µM | CHIKV nsP2 cell inactive | NSP2 full ctr inactive | Furin counterscr inactive | nsP2 NS23 pep inactive | Papain counter inactive | nsP2pro conf qHTS inactive | HCV NS3 4A cs inactive
COc1cc(/C=C\C(=O)N2CCN(CC(=O)N3CCCC3)CC2)cc(OC)c1OC	none
c1ccc(-c2cnc(Nc3ccc(OCCN4CCCC4)cc3)s2)cc1	none
COc1ccc(-c2nnc(SCC(=O)Nc3c(C)cccc3C)nc2-c2ccc(OC)cc2)cc1	none
O=C1Nc2ccc(C(=O)c3ccco3)cc2/C1=C/c1cc(Cl)c(O)c(Cl)c1	none
CCCCOc1ccc(OCCCN2CCOCC2)cc1	none
Cc1cc(C)nc(NC(=S)N2CCN(c3nc4ccccc4o3)CC2)c1	none
COc1ccc(CNc2nc(-c3ccco3)nn2C(=O)c2ccccc2Cl)cc1	none
O=C(O)c1ccccc1Nc1cc(Cl)ccc1C(=O)O	none
CCOC(=O)Cn1cccc1-c1nc(-c2ccc(OC)cc2)c(-c2ccc(OC)cc2)s1	nsP2pro inh 6.24µM | CHIKV nsP2 cell inactive | NSP2 full ctr inconclusive | Furin counterscr inactive | nsP2 NS23 pep inactive | Papain counter inactive | nsP2pro conf qHTS inactive | HCV NS3 4A cs inactive
Cc1oc2c(cc(NS(=O)(=O)c3ccc(C(C)C)cc3)c3ccccc32)c1C(=O)OCc1ccccc1	none
Cc1cccc(-n2cnc3cc(C(=O)N4CCC(C(F)(F)F)CC4)ccc32)c1	none
CCCCc1ccc(NC(C)=O)c(C)c1	none
Cn1c(CCCC(=O)O)nc2cc(N(CCCl)CCCl)ccc21	nsP2pro inh 9.9µM | CHIKV nsP2 cell inactive | NSP2 full ctr 16µM | Furin counterscr inactive | nsP2 NS23 pep inconclusive | Papain counter inactive | nsP2pro conf qHTS 8µM | HCV NS3 4A cs inconclusive
O=C(c1ccc(Cl)cc1)N(Cc1ccco1)Cc1ccco1	none
CC(=O)O[C@@H]1[C@@H](CO)O[C@@](CO)(O[C@H]2O[C@H](COC(=O)/C=C/c3ccccc3)[C@@H](O)[C@H](O)[C@H]2O)[C@H]1O	none
COc1ccccc1-c1ccnc(N[C@H]2CO[C@H]3[C@@H]2OC[C@@H]3NC(=O)COc2ccccc2)n1	none
COc1ccc(-c2cc3c(=O)n(CCNC(=O)c4ccsc4)ccn3n2)cc1	none
O=C(Nc1cncnc1)c1cccs1	none
CC1C2=CC(=O)OC2(O)CC2C1C(OC(=O)c1ccccc1)C(OC(=O)c1ccccc1)C1(O)C2(C)CCC(O)C1(C)C(=O)O (centres undefined)	nsP2pro inh 2.33µM | CHIKV nsP2 cell inactive | NSP2 full ctr inactive | Furin counterscr inactive | nsP2 NS23 pep inactive | Papain counter inactive | nsP2pro conf qHTS inactive | HCV NS3 4A cs inactive
CCN1C(=O)c2ccccc2Sc2ccc(NC(=O)c3cccc(C)c3)cc21	none
CC(=O)Nc1sc2c(c1-c1cccs1)CCNC2	none
